Screen size: about 9,900 compounds; about 90 (0.9%) were called active. About 2% were inconclusive and are not listed. Many of the other results were omitted from the sample, so actives are more common in it than they were. Values without a mark were called inactive.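 How the source made its calls: active means mean normalized replicate activity at least 50 and at least half of replicates each reaching 50; inconclusive means only one of the two criteria met; inactive means neither criterion met.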

Experimental findings from PubChem BioAssay AID743449 (Broad Institute, 2014) are described below.

The assay can be described thus: YAP1 pathway inhibitors via CTGF transcript, primary screen, DLD1 colon cancer cells, RT-qPCR, single point (AID 743449).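 Further: 0% = neutral control wells and 100% = dasatinib control wells; higher means stronger suppression of CTGF expression like dasatinib.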 To be noted: DLD1 CTGF mRNA qPCR, 24 h; at 12.5 µM; active compounds read high.
Turning to `COc1ccccc1-c1cccc(-c2nc(C(=O)NCc3ccncc3)cc3c2[C@H](CCO)N([S@@](=O)C(C)(C)C)C3)c1`, the inhibition (in general, the relative decrease from the control value, in per cent) is 19.4%.
For `COc1cccc(NC(=O)C[C@@H]2CC[C@@H]3[C@H](COc4ccc(NS(=O)(=O)c5cccc(F)c5)cc4C(=O)N3C)O2)c1` the value was -76.5%; for `COc1cccc(NC(=O)C[C@@H]2CC[C@@H]3[C@@H](COc4ccc(NC(=O)C5CC5)cc4C(=O)N3C)O2)c1`, -24.6%.
Turning to `CS(=O)(=O)N1CC(=O)N2[C@H](C1)[C@H](c1ccc(C#Cc3ccc(F)cc3)cc1)[C@@H]2CO`, the inhibition was -7.23%.
For `O=C(C[C@H]1C[C@@H]2c3cc(NC(=O)C4CCOCC4)ccc3O[C@@H]2[C@@H](CO)O1)NCCN1CCCCC1` the value was 23.7%; for `O=C(Nc1ccc(F)cc1)N1CC(=O)N2[C@H](CO)[C@@H](c3ccc(C#Cc4cccnc4)cc3)[C@@H]2C1`, -8.94%.
As for `O=S(=O)(c1ccccc1)N1CCCCN2[C@H](CO)[C@H](c3ccc(C#CC4CCCC4)cc3)[C@H]2C1`, the inhibition is -84.2%.
For `C[C@@H]1CN([C@@H](C)CO)C(=O)CCCn2nncc2CO[C@H]1CN(C)C(=O)c1cc(-c2ccccc2)on1` the value was -32.7%.
On to `CO[C@@H]1CN(C)C(=O)c2cc(NC(=O)Nc3cccc(Cl)c3)ccc2OC[C@@H](C)N(C(=O)Nc2c(C)noc2C)C[C@H]1C`, for which the inhibition was 19.6%.
Regarding `CS(=O)(=O)N1CC(=O)N2[C@H](CO)[C@@H](c3ccc(C#Cc4ccc(F)cc4)cc3)[C@H]2C1`, the inhibition was 43.4%.
The same measure for `CN1C(=O)c2cc(NC(=O)c3cccc(F)c3)ccc2OC[C@@H]2O[C@@H](CC(=O)NCc3ccccc3Cl)CC[C@@H]21`: 36%; for `C[C@@H]1CN([C@@H](C)CO)C(=O)c2cc(NC(=O)Cc3ccccc3)ccc2O[C@@H](C)CCCCO[C@H]1CN(C)Cc1ccncc1`: 2.97%.
The same measure for `C[C@H]1CN([C@@H](C)CO)C(=O)c2cccc(NC(=O)c3nc4ccccc4s3)c2O[C@@H]1CN(C)C(=O)Nc1ccc2c(c1)OCO2`: 78.9% (active); for `CCS(=O)(=O)Nc1ccc2c(c1)C(=O)N(C)[C@@H]1CC[C@H](CC(=O)N3CCN(C)CC3)O[C@H]1CO2`: 0.381%.
For `CO[C@@H]1CC[C@H]2CCOc3ccc(C#N)cc3C(=O)N(C)C[C@@H](c3ccccc3)CC(=O)N(C)C[C@@H]1O2` the value was -20.2%; for `C[C@@H]1CC=CC[C@@H](c2cccc(Cl)c2)NC(=O)[C@H](Cc2ccccc2)N(C)C(=O)c2ccccc2O1` (mixture of isomers), 50.4% (active).
Regarding `CC(C)(C)[S@@](=O)N1Cc2cc(C(=O)NCCc3ccncc3)nc(-c3cccc(-c4cccc(C#N)c4)c3)c2[C@H]1CCO`, the inhibition was 67.3% (active).
The same measure for `C[C@H](CO)N1C[C@H](C)[C@H](CN(C)C(=O)Nc2cccc(C(F)(F)F)c2)OCc2ccccc2-c2ccccc2C1=O`: 11.9%.
As to `CC(C)c1cccc(NC(=O)C[C@H]2CC[C@H]3[C@@H](COc4ccc(NC(=O)NCc5ccccc5)cc4C(=O)N3C)O2)c1`, the inhibition was 22.2%.
For `O=C(Nc1ccc(C(F)(F)F)cc1)Nc1ccc2c(c1)[C@@H]1C[C@H](CC(=O)N3CCc4ccccc4C3)O[C@@H](CO)[C@@H]1O2` the value was -25%; for `O=C(C[C@@H]1CC[C@H]2[C@@H](COC[C@H](O)CN2C(=O)Nc2ccc(Cl)cc2)O1)NCC1CCCCC1`, 4.31%.
For `O=C(Cc1cccnc1)N1[C@H](CNCC2CCC2)[C@H](c2ccccc2)[C@@H]1CO` the value was -21.2%.
The same measure for `COCC(=O)N1CC(=O)N2[C@H](CO)[C@H](c3ccc(C#CC4CC4)cc3)[C@H]2C1`: 25.9%.
For `C[C@@H]1CN([C@@H](C)CO)C(=O)c2ccccc2-c2ccccc2CO[C@@H]1CN(C)S(=O)(=O)c1cn(C)cn1`, the inhibition was 63% (active).
As for `COc1ccc([C@H]2C/C=C\C[C@@H](c3ccc4c(c3)OCO4)NC(=O)[C@@H](c3ccccc3)CC(=O)N2)c(OC)c1`, the inhibition is 58.4% (active).
The same measure for `CO[C@H](CN(C)S(=O)(=O)c1ccc(C)cc1)[C@@H](C)CN([C@H](C)CO)S(=O)(=O)c1cccc(Cl)c1`: 32.6%; for `C[C@H](CO)N1C[C@H](C)[C@H](CN(C)Cc2ccccc2C(F)(F)F)OCc2ccccc2-c2ccccc2C1=O`: 26.5%; for `O=C(CC1CC1)N1CC(=O)N2[C@H](C1)[C@@H](c1ccc(/C=C/c3ccccc3)cc1)[C@@H]2CO`: 16.9%.
The same measure for `O=C1CCCCn2nncc2COC[C@H](Cc2ccccc2)N1`: -21.7%.
The same measure for `COc1ccc2c3c(n(C)c2c1)[C@H](CO)N(Cc1ccncc1)CC31CN(C(=O)Nc2cccc(F)c2)C1`: 46.1%; for `O=C(C[C@@H]1CC[C@@H]2[C@H](COC[C@@H](O)CN2C(=O)c2cnccn2)O1)N1CCN(c2ccccc2)CC1`: -2.5%.
`N#Cc1cccc(-c2ccc3c(c2)[C@@H]2[C@@H](CCN2S(=O)(=O)c2ccc(F)cc2)[C@@H](CO)N3)c1`: the inhibition was 22.5%.
The same measure for `O=C(CN1CCOCC1)N1CC[C@@H]2[C@H](CO)Nc3ccc(-c4ccccc4F)cc3[C@@H]21`: -17.8%.
The same measure for `COc1ccc(S(=O)(=O)Nc2ccc3c(c2)C(=O)N([C@@H](C)CO)C[C@H](C)[C@@H](CN(C)S(=O)(=O)c2ccc(Cl)cc2)OCCCC[C@@H](C)O3)cc1`: 50.6% (active).
For `Cc1ccc(S(=O)(=O)Nc2ccc3c(c2)CC(=O)N([C@H](C)CO)C[C@@H](C)[C@H](CN(C)S(=O)(=O)c2ccccc2)O3)cc1` the value was -17.2%.
In the case of `COc1ccc(S(=O)(=O)Nc2ccc3c(c2)C(=O)N([C@H](C)CO)C[C@H](C)[C@H](CN(C)S(=O)(=O)c2ccc(Cl)cc2)OCCCC[C@@H](C)O3)cc1`, the inhibition is -2.26%.
For `C[C@@H]1CCCCO[C@@H](CN(C)Cc2ccc(C(=O)O)cc2)[C@H](C)CN([C@H](C)CO)C(=O)c2cc(N(C)C)ccc2O1` the value was -3.21%; for `CCCN1C[C@H](C)[C@H](OC)CN(C)C(=O)c2cc(NC(=O)Nc3cccc(F)c3)ccc2OC[C@@H]1C`, 6.58%.
For `COc1cccc(S(=O)(=O)N[C@H]2CC[C@@H](CC(=O)NC3Cc4ccccc4C3)O[C@H]2CO)c1` the value was 0.76%; for `Cc1noc(C)c1S(=O)(=O)N(C)C[C@H]1OCc2ccccc2-c2ccccc2C(=O)N([C@H](C)CO)C[C@H]1C`, -25.8%.
As to `COc1ccc(CN(C)C[C@H]2Oc3ccc(NC(=O)Nc4ccc5c(c4)OCO5)cc3CC(=O)N([C@@H](C)CO)C[C@@H]2C)cc1`, the inhibition was -64.7%.
For `O=C(Nc1ccc2c(c1)[C@@H]1C[C@@H](CC(=O)N3CCc4ccccc4C3)O[C@H](CO)[C@@H]1O2)c1ccc2c(c1)OCO2`, the inhibition was 21.2%.
The same measure for `C[C@H]1CN([C@@H](C)CO)C(=O)CCCn2nncc2CO[C@H]1CN(C)C(=O)Nc1ccc2c(c1)OCCO2`: -11.1%; for `O=C(Nc1ccc2c(c1)[C@H]1C[C@@H](CC(=O)N3CCc4ccccc4C3)O[C@@H](CO)[C@H]1O2)c1ccc2c(c1)OCO2`: 61.8% (active); for `C[C@H]1CC=CC[C@H](c2cccc(Cl)c2)NC(=O)[C@H](Cc2ccccc2)N(C)C(=O)c2ccccc2O1` (mixture of isomers): -228%.
The same measure for `C/C=C/c1cccc(-c2nc(C(=O)N3CCCCC3)cc3c2[C@@H](CCO)N(C(=O)NC(C)C)C3)c1`: -19.7%.
The same measure for `C[C@H]1CN([C@@H](C)CO)C(=O)c2cc(C#Cc3ccccc3)cnc2O[C@@H]1CN(C)C(=O)c1ccccc1`: 34.5%; for `C[C@@H]1CN([C@H](C)CO)C(=O)CCCn2nncc2CO[C@@H]1CN(C)Cc1cccc(C(F)(F)F)c1`: 61.3% (active).
Take `C[C@H](CO)N1C[C@H](C)[C@@H](CN(C)Cc2ccc(Oc3ccccc3)cc2)OCc2ccccc2-c2ccccc2C1=O`: the inhibition was -10.6%.
With `COc1ccc(NC(=O)N2CCCCN3[C@H](C2)[C@@H](c2ccc(-c4ccccc4F)cc2)[C@@H]3CO)cc1`, the inhibition was -27.6%.
Turning to `C[C@@H]1CN([C@@H](C)CO)C(=O)Cc2cc(NC(=O)C3CCCCC3)ccc2O[C@@H]1CN(C)Cc1ccc(Cl)c(Cl)c1`, the inhibition is 50.3% (active).
For `C[C@H](O)C#Cc1ccc([C@@H]2[C@H]3CN(C(=O)c4ccc5c(c4)OCO5)CCCCN3[C@H]2CO)cc1` the value was -48.5%; for `COc1ccc(NC(=O)N(C)C[C@H]2Oc3c(NC(=O)CCCCCC(=O)Nc4ccccc4N)cccc3C(=O)N([C@H](C)CO)C[C@@H]2C)cc1`, 51% (active); for `C[C@H]1CC=CC[C@@H](c2ccc(F)cc2)NC(=O)[C@H](Cc2ccccc2)N(C)C(=O)c2ccccc2O1` (mixture of isomers), 64% (active).
For `O=C(c1cccc(F)c1)N1CCCCN2[C@H](CO)[C@H](c3ccc(C#CC4(O)CCCC4)cc3)[C@H]2C1` the value was 11.6%; for `CC(=O)N1[C@H](CO)[C@H](c2ccccc2)[C@@H]1CN(C(=O)c1ccccc1F)C(C)C`, 13%; for `C[C@H](CO)N1C[C@H](C)[C@H](CN(C)Cc2ccc3c(c2)OCCN3C)OCc2ccccc2-c2ccccc2C1=O`, -137%.
For `CCC(=O)N1C[C@H](C)[C@@H](OC)CN(C)C(=O)c2cc(NC(=O)Nc3ccc(Cl)cc3)ccc2OC[C@@H]1C` the value was 59.6% (active).
Consider `Cc1ccc(S(=O)(=O)Nc2ccc3c(c2)CC(=O)N([C@H](C)CO)C[C@@H](C)[C@@H](CN(C)S(=O)(=O)c2ccccc2)O3)cc1`, for which the inhibition was 57.6% (active).
For `COc1ccccc1NC(=O)N1CCCCN2[C@H](CO)[C@@H](c3ccc(-c4cccc(C#N)c4)cc3)[C@H]2C1` the value was -21.9%.
With `CCCC(=O)N1CCC2(CC1)CN[C@H](CO)c1[nH]c3cc(OC)ccc3c12`, the inhibition was 2.25%.
The same measure for `C[C@@H]1CCCCO[C@H](CN(C)C(=O)Nc2ccccc2)[C@H](C)CN([C@@H](C)CO)C(=O)c2cc(NC(=O)Nc3ccccc3)ccc2O1`: 0.777%.
